High-throughput results deposited in PubChem by National Center for Advancing Translational Sciences (NCATS).
VDR inhibitor = vitamin D3 receptor (human) inhibition; VDR-SRC2-3 peptide fluorescence polarization, 2 h; Potency, µM, inactives show max response, negative = inhibition, usual class: inhibitors; 400,000 tested, 0.93% active; AID 504847; note: % is set by controls: 0 for no effect and ±100 for the full control effect
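VDR–SRC2-3 interaction, FP format. Cmpds 23 nl via pintool, brief spin, 2 h ambient incubation.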
L3MBTL1 block = blocks human L3MBTL1. AlphaScreen L3MBTL1–H3K9me1 peptide binding. AID 485360. Q9Y468. Potency, µM (highest dose often 57.1 µM), inactives show at the top dose activity, negative = inhibition, usual class: inhibitors. 230,000 tested, 0.66% active; note: % is set by controls: 0 for no effect and ±100 for the full control effect; nearly all actives have a fitted effect of over 60% in size
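First, the protein-peptide complex forms for 30 min at room temperature (L3MBTL1 50 nM, biotinylated H3K9me1 peptide 75 nM). Next, compounds are pin-transferred and incubated 30 min. Finally, AlphaScreen beads are added and read after 30 min.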
BAZ2B block = inhibitors of human BAZ2B bromodomain; Q9UIF8; AlphaScreen BAZ2B-H3K14Ac peptide displacement; Potency, µM (titrated, usually from 114 µM), for inactives: top-dose activity change, negative = inhibition, hits mostly inhibitors; 360,000 tested, 4.4% active; note: % is set by controls: 0 for no effect and ±100 for the full control effect; nearly all actives have a fitted effect of over 60% in size
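In this displacement format the biotinylated H3(5-23) peptide acetylated at Lys14 serves as ligand at 50 nM, with BAZ2B at 50 nM in PBS pH 7.4 containing 0.01% Tween-20. Donor and acceptor beads are 10 ug/mL final.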
HP1b chromo inh = inhibitors of HP1-beta chromodomain binding to methylated histone tails; P83916; AlphaScreen HP1-beta / biotin-H3K9me3 peptide binding; Potency, µM (top dose mostly 114 µM), for the others: at the highest dose activity change, negative = inhibition, actives largely listed as inhibitors; 390,000 tested, 0.56% active; note: nearly all actives have a fitted effect of over 70% in size
Target sequence (P83916 whole entry, looked up): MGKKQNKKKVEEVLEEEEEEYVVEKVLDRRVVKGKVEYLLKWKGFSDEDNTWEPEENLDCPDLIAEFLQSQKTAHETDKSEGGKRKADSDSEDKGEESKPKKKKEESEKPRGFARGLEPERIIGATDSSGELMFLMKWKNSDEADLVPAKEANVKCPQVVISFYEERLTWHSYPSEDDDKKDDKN
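AlphaScreen: HP1-beta (50 nM) preformed 30 min with biotin-H3(1-18)K9me3 peptide (50 nM) in PBS pH 7.4, 0.01% Tween-20. Compound added for 30 min at RT, then streptavidin donor/nickel chelate acceptor beads (10 ug/mL) for 30 min.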
PLK1 PBD block = inhibitors of human PLK1 polo-box domain binding; P53350; Plk1 PBD binding of FITC phosphopeptide, fluorescence polarization; Potency, µM, for inactives: max response, negative = inhibition, actives largely listed as inhibitors; 360,000 tested, 2.8% active; note: series mostly up to about 57 µM; % is set by controls: 0 for no effect and ±100 for the full control effect; nearly all actives have a fitted effect of over 65% in size
JMJD2A Tudor = JMJD2A Tudor domain (human) inhibition. O75164. AlphaScreen JMJD2A-Tudor / H3K4me3 peptide binding. Potency, µM (titrated, usually from 114 µM), without a hit: at the highest dose activity change, negative = inhibition, actives largely listed as inhibitors. 390,000 tested, 4.4% active. AID 504339; note: % is set by controls: 0 for no effect and ±100 for the full control effect; nearly all actives have a fitted effect of over 50% in size
* marks the source's active call; other numbers are inactive results; u = inconclusive; x = no result given; [ ] = dose if it differs, or a comment. A selection: hits, their analogues and other compounds. The true share with any hit is near 6.9%. Calls come from the whole dose curve; as a rule, active = well fitted curve in the direction sought with a large enough effect; inconclusive = small, poorly fitted or top-dose-only effect, or another doubt; inactive = no such curve, though single readings can be large; an effect the other way counts as inactive or inconclusive. Potency is the fitted concentration of half-maximal effect.

SMILES	VDR inhibitor	L3MBTL1 block	BAZ2B block	HP1b chromo inh	PLK1 PBD block	JMJD2A Tudor
Cc1cc2nc(-c3ccc(NC(=O)c4ccccc4F)cc3)oc2cc1C	-5%	x	2%	6%	x	-13%
COc1ccccc1NC(=S)NN=C(C)c1ccccn1	u	x	x	u	-10%	u
COc1cccc2sc3cc(C#Cc4ccccn4)ccc3c(=O)c12	-5%	-2%	x	-7%	-17%	28µM*
CC(C)/C(=N\NS(=O)(=O)c1ccc(Br)cc1)c1cccs1	-11%	1%	-23%	-7%	24µM*	50µM*
CS(=O)(=O)N1CCC2(CCN(C(=O)Nc3cccc(F)c3)CC2)CC1	0%	x	x	x	x	x
C/C(=N\NC(=O)c1cc(-c2ccncc2)nc2ccccc12)c1ccc(N2CCOCC2)cc1	-16%	-26%	-9%	7%	30µM*	u
CCOCC(O)COc1ccc(NC(=O)CC[S+](C)C)cc1 (stereo not drawn)	-5%	x	x	x	x	x
C[C@](Cc1ccc(O)c(O)c1)(NN)C(=O)O	3%	x	x	x	x	x
O=c1[nH]cnc2c1ncn2C1OC(CO)CC1F (stereo not drawn)	x	x	x	x	-6%	x
CCn1c2ccccc2c2n[nH]c(=S)nc21	-1%	x	-24%	8%	u	-19%
CCc1[nH]c(=O)[nH]c1C(C)S(=O)(=O)c1ccc(C)cc1 (stereo not drawn)	-14%	x	-19%	u	12µM*	-27%
Cc1cc(C)c(NC(=O)CCn2c(=O)c3cccn3c3ccccc32)c(C)c1	-7%	x	-36%	-4%	x	-26%
CCCC(=O)NCCc1nc2cc([N+](=O)[O-])ccc2n1C	-1%	1%	12%	33%	-1%	11%
CC1CCC(C(C)C)C2=C1C(C#N)(C#N)C(C#N)(C#N)C(c1ccccc1)N2 (stereo not drawn)	89µM*	-6%	u	u	u	u
CCn1c(CNC(=O)c2ccc(OC)cc2)nnc1SCC(=O)c1ccccc1	u	2%	-9%	u	-11%	20µM*
Cc1ccc(/C=C2\SC(=S)N(CCCC(=O)N3CCOCC3)C2=O)cc1	-3%	x	11µM*	u	-4%	20µM*
O=C1/C(=C/c2ccncc2)SC(=S)N1Cc1ccccc1	71µM*	-26%	11µM*	45µM*	u	25µM*
COCCN(C(C)=O)c1nnc(-c2ccccn2)s1	18%	-7%	56µM*	29%	-17%	-30%
COC(=O)CCNC(=O)CCc1ccc(S(=O)(=O)N2CCCCCC2)cc1	2%	5%	11%	27%	-3%	-3%
COc1ccc(CN2C(=O)CSC2c2ccccn2)cc1 (stereo not drawn)	-3%	-1%	-14%	31%	-20%	-6%
Cc1onc(-c2ccccc2)c1C(=O)N/N=C/c1c[nH]c2ccccc12	3%	-10%	u	45µM*	24µM*	u
CCCNC(=O)C1CCC(Cn2c(=O)c3sccc3n(CC(=O)N3CCCC(C)C3)c2=O)CC1 (stereo not drawn)	6%	x	-4%	19%	x	-10%
CCc1nnc(NC(=O)c2ccc(S(=O)(=O)N3CCc4ccccc4C3)cc2)s1	u	-17%	-2%	u	30µM*	u
O=C(Nc1nnc(C2CC2)o1)c1ccc(S(=O)(=O)N2CCCc3ccccc32)cc1	-19%	-2%	50µM*	45%	-8%	-23%
O=C1C=CC(O)(c2cc(=O)c3c(O)cc(O)cc3o2)C=C1	32µM*	7%	-1%	21%	-22%	-22%
Cc1ccc(C(C)C)c(OCC(=O)c2c(O)c3ccccc3oc2=O)c1	-11%	x	x	-1%	u	45µM*
CCc1c(C)sc(NC(=O)Cn2nc(C(F)(F)F)c3c2CCCC3)c1C#N	-11%	-3%	10%	-10%	21µM*	4%
